The source made the active and inactive calls.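 How the source made its calls, unless noted: active means inhibition of the reporter signal at or above 50%; inactive means inhibition below 50%.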

A short description of assay [1]: inhibitors of TNFa-induced NFkB p65 translocation, primary screen, imaging, HUVEC, MLSMR starter and 10KST1 sets (AID 438;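 active means inhibition above 20% together with a positive visual image hit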;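 further: compound added about 3h40 before a 20 min TNFalpha stimulation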;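 on inhibition: signal is the nuclear over cytoplasmic p65 intensity ratio per well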). To be noted: HUVEC TNFa-induced p65 nuclear translocation; cell count: measured here: nuclei count (cytotoxicity indicator), at 2.08 µM; inhibition: at 2 µM, stronger effect = higher value, 0% TNFa-plus-vehicle, 100% no-TNFa wells.
Assay [2] in a line: inhibitors of mutant huntingtin aggregation, primary screen, imaging, exon1htt(103Q)mCFP cells, high-content imaging (AID 483;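 active means visual image review flags a hit and inhibition of aggregation exceeds 20%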;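 further: compound exposure lasted 3 days before fixation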;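 on nuclei count: percent of the per-plate median nuclei count of sample wells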). The following applies: exon1htt(103Q)mCFP cell line, aggregate imaging, at 2 µM; inhibition of aggregation: stronger effect = higher value; nuclei count: measured here: cell count, toxicity.
The nature of assay [3]: inhibitors of E-selectin induction by TNFa, primary screen, imaging, HUVEC, immunofluorescence, MLSMR starter and 10KST1 sets (AID 487;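 active means visually confirmed hit in the image check and inhibition above 20%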;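 on inhibition: signal is fraction of cell area covered by stained E-selectin grains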;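 on nuclei count: 100% = median nuclei count of all wells on the same plate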). To be noted: HUVEC TNFalpha-induced E-selectin immunofluorescence imaging, at 2 µM; inhibition: stronger effect = higher value; nuclei count: measured here: cell number, toxicity.
The target of assay [4] is Voltage-gated potassium channel subunit beta-2 (Rattus norvegicus) (UniProt P62483). The assay is described as follows: KvBeta enzyme negative modulators, primary screen, biochemical, NADPH fluorescence (AID 622;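 active means fluorescence slope higher than the sample average by over 3 SD, cut at about -0.22 in these data, passing the limit was not always enough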;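 further: slope of raw intensity against log time taken from 70 to 1610 s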). The following applies: recombinant KvBeta, 4-cyanobenzaldehyde reduction, at 10 µM, stronger effect = higher value.
Chain of Voltage-gated potassium channel subunit beta-2 (Rattus norvegicus) (P62483 whole entry, looked up): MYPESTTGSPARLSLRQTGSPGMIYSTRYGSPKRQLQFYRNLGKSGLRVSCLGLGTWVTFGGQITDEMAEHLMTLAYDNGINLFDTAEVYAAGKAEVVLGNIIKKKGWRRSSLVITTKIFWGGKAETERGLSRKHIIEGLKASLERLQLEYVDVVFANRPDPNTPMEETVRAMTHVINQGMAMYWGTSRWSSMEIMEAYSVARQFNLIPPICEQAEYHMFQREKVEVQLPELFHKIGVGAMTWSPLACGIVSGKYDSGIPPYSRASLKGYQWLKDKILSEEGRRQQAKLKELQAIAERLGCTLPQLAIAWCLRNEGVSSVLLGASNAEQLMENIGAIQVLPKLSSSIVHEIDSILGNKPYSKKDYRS
For assay [5] the target is unchanged. The assay is described as follows: KvBeta positive modulators, primary screen, biochemical, NADPH fluorescence (AID 623;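 active means NADPH fluorescence slope more negative than the mean of all samples by about 3 SD, 99.7% confidence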;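 further: fluorescence intensity change per second fitted from 20 to 320 s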). The following applies: Recombinant KvBeta, NADPH fluorescence decrease slope, 10 min; at 10 µM; stronger effect = lower value.
Assay [6] has as its target Alpha-2C adrenergic receptor (Homo sapiens) (UniProt P18825). The assay is described as follows: modulators of alpha2C/GIRK thallium flux, primary screen, cell-based, HEK293 alpha2C/GIRK1/2 (AID 624;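 active means fluorescence slope after compound addition differing from the mean of all screened samples at 99.7% confidence, in either direction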;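 further: slope of fluorescence ratio to pre-addition baseline per second over 15 to 24 s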). The following applies: thallium flux BTC fluorescence, at 10 µM, actives lie on both sides.
Assay [7] can be described thus: inhibitors of Sendai virus-induced IRF3 signaling, primary screen, TLR/RLR signaling modifier project, cell-based, Sendai virus stimulus, luciferase, 10K MLSCN set (AID 602276;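 active means inhibition at or above 50% at 10 µM; inactive means inhibition below 50%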;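 further: firefly luciferase from ISG56 promoter only with Renilla not read in this screen; 0% = Sendai virus plus DMSO and 100% = medium plus DMSO without virus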). The following applies: HEK293 RL24 IRF3 luciferase reporter, at 10 µM, stronger effect = higher value. On the technique in general: In a reporter assay the amount or activity of a reporter protein is the signal.

Assay [8] in a line: inhibitors of poly I:C-induced TLR3 signaling, primary screen, cell-based, poly I:C stimulus, luciferase, 10K MLSCN set (AID 602277). To be noted: HEK293-TLR3 RL24 IRF3 luciferase reporter, at 10 µM, stronger effect = higher value.

Chain of Alpha-2C adrenergic receptor (Homo sapiens) (P18825 whole entry, looked up): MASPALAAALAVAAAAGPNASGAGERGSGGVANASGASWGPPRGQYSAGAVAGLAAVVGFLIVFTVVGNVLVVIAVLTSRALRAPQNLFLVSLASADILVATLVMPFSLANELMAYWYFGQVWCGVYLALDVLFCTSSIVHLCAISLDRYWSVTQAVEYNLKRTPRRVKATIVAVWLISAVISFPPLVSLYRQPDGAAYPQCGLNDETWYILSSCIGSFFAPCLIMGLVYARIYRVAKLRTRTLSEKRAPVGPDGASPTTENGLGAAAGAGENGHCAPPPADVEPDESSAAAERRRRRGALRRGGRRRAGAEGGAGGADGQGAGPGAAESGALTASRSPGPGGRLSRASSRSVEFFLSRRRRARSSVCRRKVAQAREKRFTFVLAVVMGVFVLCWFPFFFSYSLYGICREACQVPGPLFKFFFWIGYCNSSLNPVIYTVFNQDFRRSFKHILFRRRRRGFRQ

Take `Cc1ccc2c(Cl)cc(Cl)c(OCc3c(C)noc3C)c2n1`: the cell count in assay [1] came to 731. The inhibition in assay [1] was -1.2% (inactive); in assay [3] it was -164% (inactive); in assay [7], -17% (inactive); in assay [8] it was -0.677% (inactive). In addition, the inhibition of aggregation in assay [2] was -13.6% (inactive). Moreover, the results for the nuclei count in assay [2] and in assay [3] were 97.3% and 142%, respectively. Besides, the fluorescence slope in assay [4] is -0.604 (inactive). Further, the NADPH fluorescence slope in assay [5] is 2.6e-05 (inactive). Moreover, the slope in assay [6] is 0.00543 (inactive).
As for `CCSc1nc2ccccc2n1CC(N)=O`, the cell count in assay [1] amounted to 400. For the same molecule, the inhibition in assay [1] was 2.1% (inactive); in assay [3] it was -62.6% (inactive); in assay [7], 14.3% (inactive); in assay [8], 20.8% (inactive). In addition, in assay [2], the inhibition of aggregation is -4% (inactive). In addition, the nuclei count worked out at 114% in assay [2] and 113% in assay [3]. The fluorescence slope in assay [4] was -0.449 (inactive). Moreover, in assay [5], the NADPH fluorescence slope was -0.000317 (inactive). The slope in assay [6] is 0.00599 (inactive).
For `CCN(Cc1ccccc1)C(c1ccncc1)c1nnnn1C(C)(C)C` (centres undefined), the cell count in assay [1] worked out at 618. For the same molecule, the inhibition was 11.6% (inactive) in assay [1], -42.3% (inactive) in assay [3], 17.8% (inactive) in assay [7] and 21.6% (inactive) in assay [8]. Further, the inhibition of aggregation in assay [2] is -32% (inactive). Moreover, the figures for the nuclei count in assay [2] and in assay [3] were 122% and 116%, respectively. Moreover, in assay [4], the fluorescence slope is -0.606 (inactive). Also, the NADPH fluorescence slope in assay [5] is -3.2e-05 (inactive). Further, the slope in assay [6] is 0.0048 (inactive).
For `O=C(NC(C(=O)c1ccccc1)N1CCOCC1)c1cccs1` (centres undefined), in assay [1], the cell count stood at 629. Besides, the inhibition in assay [1] was -14.3% (inactive); in assay [3], -2.1% (inactive); in assay [7], -18.2% (inactive); in assay [8] it was -23.5% (inactive). The inhibition of aggregation in assay [2] is 19.4% (inactive). Moreover, the nuclei count is 72.3% in assay [2] and 101% in assay [3]. Also, in assay [4], the fluorescence slope is -0.311 (inactive). The NADPH fluorescence slope in assay [5] was -5.7e-05 (inactive). Further, the slope in assay [6] was 0.00609 (inactive).
As for `COc1ccc(CCNC(=O)CSCc2n[nH]c(=O)[nH]2)cc1OC`, the cell count in assay [1] was 330. In addition, the inhibition is 1.6% (inactive) in assay [1], -97.5% (inactive) in assay [3], 19.2% (inactive) in assay [7] and 24.3% (inactive) in assay [8]. Also, in assay [2], the inhibition of aggregation is -15.4% (inactive). The nuclei count in assay [2] worked out at 99.5%; in assay [3], 131%. Moreover, in assay [4], the fluorescence slope is -0.476 (inactive). The NADPH fluorescence slope in assay [5] was -3.9e-05 (inactive). Further, the slope in assay [6] is 0.00502 (inactive).
As to `Cn1cc(CN2CCc3ccccc3C2)c2ccccc21`, the cell count in assay [1] amounted to 361. The inhibition in assay [1] is -12.1% (inactive); in assay [3], -62.7% (inactive); in assay [7], 20.8% (inactive); in assay [8] it was 37.6% (inactive). Also, the inhibition of aggregation in assay [2] was -6.2% (inactive). In addition, the nuclei count in assay [2] came to 146%; in assay [3], 110%. Moreover, in assay [4], the fluorescence slope is -0.408 (inactive). The NADPH fluorescence slope in assay [5] is -0.000148 (inactive). In addition, the slope in assay [6] was 0.00535 (inactive).
`O=C(O)c1ccc2c(c1)C(=O)N(c1ccc(Cl)cn1)C2=O`: the cell count in assay [1] was determined as 675. Besides, the inhibition in assay [1] is -4.5% (inactive); in assay [3], -72% (inactive); in assay [7] it was 10.9% (inactive); in assay [8], 29.8% (inactive). The inhibition of aggregation in assay [2] was 14.8% (inactive). Besides, the figures for the nuclei count in assay [2] and in assay [3] were 84.8% and 131%, respectively. For the same molecule, in assay [4], the fluorescence slope is -0.55 (inactive). For the same molecule, in assay [5], the NADPH fluorescence slope was -2.8e-05 (inactive). Besides, the slope in assay [6] is 0.00724 (inactive).
For the molecule `CC1CCc2nn(CC(=O)N3CCN(C(=O)c4ccco4)CC3)cc2C1` (centres undefined), in assay [1], the cell count was determined as 758. Besides, the inhibition in assay [1] is -8.5% (inactive); in assay [3] it was -41% (inactive); in assay [7], 6.35% (inactive); in assay [8], 25.7% (inactive). For the same molecule, the inhibition of aggregation in assay [2] is -12% (inactive). Moreover, the results for the nuclei count in assay [2] and in assay [3] were 112% and 107%, respectively. Also, the fluorescence slope in assay [4] was -0.585 (inactive). Further, in assay [5], the NADPH fluorescence slope was -5.6e-05 (inactive). Also, in assay [6], the slope was 0.0063 (inactive).
Consider `CCOc1ccc(S(=O)(=O)n2nc(C)cc2C)c2ccccc12`, for which the cell count in assay [1] was 355. Further, the inhibition in assay [1] is -5.4% (inactive); in assay [3], -52.3% (inactive); in assay [7], -0.884% (inactive); in assay [8], -17.2% (inactive). Also, the inhibition of aggregation in assay [2] was 0.3% (inactive). The nuclei count in assay [2] amounted to 108%; in assay [3], 115%. The fluorescence slope in assay [4] was -0.347 (inactive). Moreover, in assay [5], the NADPH fluorescence slope was 2e-05 (inactive). Further, the slope in assay [6] is 0.00571 (inactive).
In the case of `CC(Sc1nc(-c2ccccc2)cc(C(F)(F)F)n1)C(=O)N1CCCC1` (centres undefined), the cell count in assay [1] turned out to be 698. Also, the inhibition in assay [1] is -1.1% (inactive); in assay [3], -83% (inactive); in assay [7], 5.88% (inactive); in assay [8], 16.9% (inactive). Further, the inhibition of aggregation in assay [2] was -38.4% (inactive). The nuclei count was 118% in assay [2] and 133% in assay [3]. The fluorescence slope in assay [4] is -0.506 (inactive). In addition, the NADPH fluorescence slope in assay [5] is 3.3e-05 (inactive). The slope in assay [6] is 0.00611 (inactive).
Take `Cc1nc2ccc(S(=O)(=O)NC(C(=O)Nc3nccs3)C(C)C)cc2s1` (centres undefined): the cell count in assay [1] was 549. Also, the inhibition in assay [1] was -6.2% (inactive); in assay [3] it was -17.1% (inactive); in assay [7], 13.6% (inactive); in assay [8], 30.5% (inactive). For the same molecule, in assay [2], the inhibition of aggregation was -4.4% (inactive). Further, the nuclei count turned out to be 95.9% in assay [2] and 120% in assay [3]. In assay [4], the fluorescence slope was -0.589 (inactive). Further, in assay [5], the NADPH fluorescence slope was -2.2e-05 (inactive). Further, the slope in assay [6] was 0.00646 (inactive).
With `CCCCOC(=O)n1c(SCC(=O)N(CC)CC)nc2ccccc21`, the cell count in assay [1] was found to be 307. For the same molecule, the inhibition was 5.3% (inactive) in assay [1], 10% (inactive) in assay [3], -15.8% (inactive) in assay [7] and -54.6% (inactive) in assay [8]. For the same molecule, in assay [2], the inhibition of aggregation was 1.4% (inactive). For the same molecule, the values for the nuclei count in assay [2] and in assay [3] were 107% and 106%, respectively. Moreover, the fluorescence slope in assay [4] is -0.585 (inactive). Moreover, the NADPH fluorescence slope in assay [5] was -3.7e-07 (inactive). Also, the slope in assay [6] was 0.00671 (inactive).
With `C/C=C/COC(=O)c1[nH]c2c(c1C)C(=O)CC(c1ccco1)C2` (centres undefined), in assay [1], the cell count was 582. In addition, the inhibition in assay [1] is 13.8% (inactive); in assay [3], -141% (inactive); in assay [7] it was 25.7% (inactive); in assay [8], 82.7% (active). Besides, the inhibition of aggregation in assay [2] is 4.4% (inactive). Besides, the nuclei count in assay [2] was 3.3%; in assay [3] it was 97%. In assay [4], the fluorescence slope was -0.496 (inactive). Besides, the NADPH fluorescence slope in assay [5] is -1.1e-06 (inactive). For the same molecule, the slope in assay [6] is 0.00708 (inactive).
On to `c1ccc(Cc2ccc(OCCn3cncn3)cc2)cc1`, for which the cell count in assay [1] was determined as 755. The inhibition in assay [1] is -5.6% (inactive); in assay [3], -68.7% (inactive); in assay [7], -18.4% (inactive); in assay [8], -0.13% (inactive). Also, the inhibition of aggregation in assay [2] is -15.5% (inactive). Also, the nuclei count in assay [2] came to 102%; in assay [3], 108%. Also, in assay [4], the fluorescence slope is -0.477 (inactive). Besides, in assay [5], the NADPH fluorescence slope was 1.2e-05 (inactive). Further, the slope in assay [6] was 0.00592 (inactive).

The inhibition is the relative decrease from the control value, in per cent.
